According to PubChem BioAssay (NCI):
This is part of a sample that, as a whole, favours compounds with a hit. Of some 83,000 tested, about 20% had one in any assay.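 In brief: 96-well plates, 48 h treatment, single concentration, percent growth endpoint.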 The source made the active and inactive calls. The calls were made as follows: active = growth percent below 10; inactive = the rest.

What was measured:
Assay in all cases: NCI-60 one-dose screen, 48 h (100 = growth as untreated, 0 = no growth, -100 = all killed)
Details in all cases: 10 µM unless noted
NCI-H23 lung = test system: NCI-H23 lung
NCI-H226 lung = test system: NCI-H226 lung
NCI-H322M lung = test system: NCI-H322M lung
HOP-62 NSCLC = test system: HOP-62 NSCLC
NCI-H460 lung = test system: NCI-H460 lung
HOP-92 NSCLC = test system: HOP-92 NSCLC
A549/ATCC NSCLC = test system: A549/ATCC NSCLC
786-0 renal = test system: 786-0 renal
COLO 205 colon = test system: COLO 205 colon

Measured: growth

c1ccc(-c2nc(Nc3nccnn3)c3ccccc3n2)cc1
inactive: NCI-H23 lung 90.4% | NCI-H226 lung 87.5% | NCI-H322M lung 98.1% | HOP-62 NSCLC 99.8% | NCI-H460 lung 101% | HOP-92 NSCLC 105% | A549/ATCC NSCLC 102% | 786-0 renal 96.9% | COLO 205 colon 107%

COc1cc(/C=C/C(=O)C(C(=O)/C=C/c2ccc(OC(=O)CCNc3nnc(C)s3)c(OC)c2)C(=O)CCNc2nnc(C)s2)ccc1OC(=O)CCNc1nnc(C)s1
active: NCI-H460 lung -29% | HOP-92 NSCLC -16.4% | 786-0 renal -38% | COLO 205 colon -26.3%
inactive: NCI-H23 lung 11.9% | NCI-H226 lung 24.5% | NCI-H322M lung 42.1% | HOP-62 NSCLC 27.6% | A549/ATCC NSCLC 34.3%

CC(=O)/C(=C/c1ccc(Cl)cc1)C(=O)c1ccccc1
inactive: NCI-H23 lung 88.6% | NCI-H226 lung 107% | NCI-H322M lung 101% | HOP-62 NSCLC 95.5% | NCI-H460 lung 99.7% | HOP-92 NSCLC 62.5% | A549/ATCC NSCLC 94.8% | 786-0 renal 93.9% | COLO 205 colon 111%

c1ccc(Nc2ccc(Nc3nc(-c4ccccc4)nc4ccccc34)cc2)cc1
inactive: NCI-H23 lung 86.9% | NCI-H226 lung 81.2% | NCI-H322M lung 90.5% | HOP-62 NSCLC 79.8% | NCI-H460 lung 83.4% | HOP-92 NSCLC 134% | A549/ATCC NSCLC 63.2% | 786-0 renal 65.7% | COLO 205 colon 78.5%

O=Cc1ncc(-c2ccc(C(F)(F)F)cc2)c(NC2CCCCCC2)n1
active: NCI-H23 lung -73.1% [100 µM] | NCI-H322M lung -5.95% [100 µM] | HOP-62 NSCLC -94.9% [100 µM] | NCI-H460 lung -51.3% [100 µM] | HOP-92 NSCLC -95.4% [100 µM] | A549/ATCC NSCLC -79.2% [100 µM] | 786-0 renal -82.1% [100 µM] | COLO 205 colon -60.5% [100 µM]
inactive: NCI-H226 lung 28.2% [100 µM]

CN(C)c1ncnc2c1ncn2C1CCCCO1 (stereo unspecified)
inactive: NCI-H23 lung 101% | NCI-H226 lung 98.5% | NCI-H322M lung 98.9% | HOP-62 NSCLC 110% | NCI-H460 lung 113% | HOP-92 NSCLC 71% | A549/ATCC NSCLC 104% | 786-0 renal 99.4% | COLO 205 colon 98.3%

O=C(Nc1nc2ccc(OC(F)(F)F)cc2s1)c1ccc(F)cc1
active: NCI-H23 lung -34.7% | NCI-H460 lung -13.1% | HOP-92 NSCLC -14% | COLO 205 colon -17.4%
inactive: NCI-H226 lung 20.6% | NCI-H322M lung 30% | HOP-62 NSCLC 26.1% | A549/ATCC NSCLC 14.5% | 786-0 renal 16.2%

CN1C(=O)C(C2=NN(C=O)C(c3ccc(F)cc3)C2)C(=O)N(C)C1=O (stereo unspecified)
inactive: NCI-H23 lung 99% | NCI-H226 lung 85.2% | NCI-H322M lung 106% | HOP-62 NSCLC 84.4% | NCI-H460 lung 102% | HOP-92 NSCLC 91.7% | A549/ATCC NSCLC 74.7% | 786-0 renal 100% | COLO 205 colon 104%

COC(=O)N/N=C/c1coc2ccc(Cl)cc2c1=O
active: HOP-92 NSCLC 1.24%
inactive: NCI-H23 lung 99.4% | NCI-H226 lung 84.7% | NCI-H322M lung 99.2% | HOP-62 NSCLC 74.7% | NCI-H460 lung 102% | A549/ATCC NSCLC 103% | 786-0 renal 104% | COLO 205 colon 91.4%

COc1ccc(C2=NN(C(N)=S)C(c3ccc4c(c3)OCO4)C2)cc1 (stereo unspecified)
inactive: NCI-H23 lung 26.7% | NCI-H226 lung 58.2% | NCI-H322M lung 25.6% | HOP-62 NSCLC 46.7% | NCI-H460 lung 42.6% | HOP-92 NSCLC 54% | A549/ATCC NSCLC 58.6% | 786-0 renal 30.6% | COLO 205 colon 56.5%

OC(c1cc(-c2cccc(Cl)c2)nc2ccccc12)C1CCCCN1 (stereo unspecified)
active: NCI-H23 lung 3.63% | NCI-H322M lung -12.3% | HOP-62 NSCLC -67.3% | NCI-H460 lung -47% | HOP-92 NSCLC -17.6% | A549/ATCC NSCLC -90.4% | 786-0 renal -82.6% | COLO 205 colon -85.7%
inactive: NCI-H226 lung 31.2%

CC(C)N(Cc1ccccc1)c1c(Cl)ssc1=O
inactive: NCI-H23 lung 106% | NCI-H226 lung 101% | NCI-H322M lung 109% | HOP-62 NSCLC 113% | NCI-H460 lung 109% | HOP-92 NSCLC 82.5% | A549/ATCC NSCLC 88.8% | 786-0 renal 102% | COLO 205 colon 106%

COC(=O)[C@H](Cc1cn(C)cn1)NC(=O)[C@H](Cc1ccccc1)NC(=O)Nc1cc(C(F)(F)F)cc(C(F)(F)F)c1
active: NCI-H23 lung -83.3% [100 µM] | NCI-H226 lung -50.9% [100 µM] | NCI-H322M lung -94.2% [100 µM] | HOP-62 NSCLC -97.4% [100 µM] | NCI-H460 lung -50% [100 µM] | HOP-92 NSCLC -97.3% [100 µM] | A549/ATCC NSCLC -85.6% [100 µM] | 786-0 renal -91.4% [100 µM] | COLO 205 colon -82.1% [100 µM]

O=C(CN1CCN(c2ccc(Cl)cc2)CC1)N1CCN(c2nnc(-c3ccc(Cl)cc3)c(-c3ccc(Cl)cc3)n2)CC1
inactive: NCI-H23 lung 85% | NCI-H226 lung 62% | NCI-H322M lung 77.9% | HOP-62 NSCLC 103% | NCI-H460 lung 75.3% | HOP-92 NSCLC 60.1% | A549/ATCC NSCLC 15% | 786-0 renal 80.6% | COLO 205 colon 90.8%
